# In ChEMBL document CHEMBL3988442, “University of Dundee, Small-Polar-MMV Screening Library” (2021):
# In all, about 69,000 compounds went through this assay and about 1,000 (1.4%) showed an effect of 50% or more. The sample holds strong results, similar compounds and a random draw of the others, so the mix is not that of the screen.
# Test system: Leishmania donovani
# Assay: Leishmania intramacrophage assay
# Format: functional, organism-based
# Set-up: scale not given: in the data most compounds retested in dose-response had high values
structure (smiles),measurement,setting,value
Cc1cccnc1NCCNC(=O)c1cnc(-c2cccs2)nc1O,Percent Effect,"30.3 µM, […]",22.97%
Cc1cccnc1NCCNC(=O)c1cnc(-c2ccccn2)nc1O,Percent Effect,"30.3 µM, […]",81.9%
Cc1nc(-c2ncc(C(=O)NCCNc3ncccc3C)c(O)n2)cs1,Percent Effect,"30.3 µM, […]",28.4%
O=C(c1occc1CN1C(=O)Cc2ccccc21)N1CCCCCC1,Percent Effect,"30.3 µM, […]",31.83%
Cc1cc(NC(=O)c2ccccc2Br)n(C)n1,Percent Effect,"30.3 µM, […]",-1.29%
CC(C)Oc1cccc(CN2CCC(C(C)N3CCOCC3)CC2)c1 (stereo not drawn),Percent Effect,"30.3 µM, […]",60.52%
CC(C1CCN(Cc2ccccc2OC(F)F)CC1)N1CCOCC1 (stereo not drawn),Percent Effect,"30.3 µM, […]",38.92%
CC(C1CCN(Cc2ccc(N(C)C)nc2)CC1)N1CCOCC1 (stereo not drawn),Percent Effect,"30.3 µM, […]",35.27%
CC(C1CCN(Cc2cccc(OC(F)F)c2)CC1)N1CCOCC1 (stereo not drawn),Percent Effect,"30.3 µM, […]",37.87%
CC(C)Oc1cccc(CN2CCC(c3n[nH]c4ncccc34)CC2)c1,Percent Effect,"30.3 µM, […]",-3.157%
CC(C1CCN(Cc2ccc(OC(F)F)cc2)CC1)N1CCOCC1 (stereo not drawn),Percent Effect,"30.3 µM, […]",57.26%
CN1CCN(C(=O)c2n[nH]c3c2CN(C2CCOC2)CC3)CC1 (stereo not drawn),Percent Effect,"30.3 µM, […]",7.447%
CCc1c(C)sc2c1c(N)nc(=O)n2CCN1CCCCC1,Percent Effect,"30.3 µM, […]",45.7%
OC(CN1CCC(c2ccn[nH]2)CC1)c1ccccc1F (stereo not drawn),Percent Effect,30 µM,30.71%
COC[C@@]12CCC[C@@H]1CN(C(=O)COC1CCCC1)C2,Percent Effect,"30.3 µM, […]",36.81%
CN(C)C(=O)CO[C@H]1CO[C@@]2(CCN(Cc3ccoc3)C2)C1,Percent Effect,"30.3 µM, […]",51.04%
COc1ccccc1CN1CC[C@]2(C[C@@H](OCC(=O)N(C)C)CO2)C1.O=C(O)C(F)(F)F,Percent Effect,"30.3 µM, […]",48.44%
CCOC1COC2(CCN(Cc3cccc(F)c3)CC2)C1.O=C(O)C(F)(F)F (stereo not drawn),Percent Effect,"30 µM, 30.03 µM",37.88%
CN(C)C(=O)CO[C@H]1CO[C@@]2(CCN(Cc3ccsc3)C2)C1.O=C(O)C(F)(F)F,Percent Effect,"30.3 µM, […]",39.07%
CN(C)C(=O)COC1COC2(CCN(c3ncccn3)CC2)C1 (stereo not drawn),Percent Effect,"30.3 µM, […]",64.89%
Cc1ccc(N2CCC3(CC2)CC(OCC(=O)N(C)C)CO3)nn1 (stereo not drawn),Percent Effect,"30 µM, 30.03 µM",10.68%
CN(C)C(=O)COC1COC2(CCN(c3cccc(F)c3)CC2)C1.O=C(O)C(F)(F)F (stereo not drawn),Percent Effect,"30.3 µM, […]",52.62%
COc1ccc(OCC(=O)NS(=O)(=O)c2ccc(Br)s2)cc1,Percent Effect,30 µM,-22.07%
Cc1occc1C(=O)N1CCCn2cnc(CN3CCCC3=O)c2C1,Percent Effect,"30.3 µM, […]",1.546%
CCOc1ccc(NC(C)=O)cc1S(=O)(=O)Nc1ccon1,Percent Effect,"30.3 µM, […]",32.01%
CC(C)C(=O)Nc1ncn(Cc2cccc(Br)c2)n1,Percent Effect,"30.3 µM, […]",26.25%
O=C(c1ccoc1)N1CC[C@@H]2O[C@@H](COCC3CCOCC3)CC[C@@H]21,Percent Effect,"30.3 µM, […]",5.212%
Cn1nc(C2CC2)cc1C(=O)N1CCC(c2nnsc2S(C)(=O)=O)CC1,Percent Effect,"30.3 µM, […]",16.49%
Cn1ncc(Cl)c1C(=O)N1CCC(c2nnsc2S(C)(=O)=O)CC1,Percent Effect,"30.3 µM, […]",50.11%
Cn1nccc1C(=O)N1CCC(c2nnsc2S(C)(=O)=O)CC1,Percent Effect,"30.3 µM, […]",17.02%
N#Cc1ccc(C(=O)N2CC[C@H]3[C@H]2CCN3CC2CCOCC2)cc1.O=C(O)C(F)(F)F,Percent Effect,"30.3 µM, […]",9.058%
Cc1nc(CNc2ccccc2CCC(F)(F)F)cs1,Percent Effect,"30.3 µM, […]",6.456%
Cc1cnc(NC(=O)c2csc(NCC(C)C)n2)s1,Percent Effect,"30.3 µM, […]",62.13%
O=C(Nc1nccs1)c1csc(NC2CCCC2)n1,Percent Effect,"30.3 µM, […]",48.24%
Cc1cnc(NC(=O)c2csc(NC3CCCC3)n2)s1,Percent Effect,"30.3 µM, […]",92.33%
O=C(Nc1ccccn1)c1csc(NC2CCCC2)n1,Percent Effect,"30.3 µM, […]",-23.02%
Cc1cccc(NC(=O)c2csc(NCC(C)C)n2)n1,Percent Effect,"30.3 µM, […]",-8.581%
CC(=O)NCC1CCC2(CCN(c3nccc(C4CCCC4)n3)CC2)O1 (stereo not drawn),Percent Effect,"30.3 µM, […]",3.551%
Cn1cc(N2CC3(COCCN(Cc4ccccn4)C3)OCC2=O)cn1.O=C(O)C(F)(F)F (stereo not drawn),Percent Effect,"30.3 µM, […]",33.72%
COc1cccc(C(=O)NCC2CCN(C(=O)c3ccoc3)CC2)c1,Percent Effect,"30.3 µM, […]",42%
CCn1cc(CN2C[C@H]3CC[C@@H]2CN(C(=O)c2ccncc2)C3)cn1,Percent Effect,"30.3 µM, […]",-21.9%
CCC(C)c1csc(NC(=O)Cc2csc(-c3nnc[nH]3)n2)n1 (stereo not drawn),Percent Effect,"30.3 µM, […]",56.95%
CCC(C)c1csc(NC(=O)c2sc(-c3nnc[nH]3)nc2C)n1 (stereo not drawn),Percent Effect,"30.3 µM, […]",32.74%
CC(C)c1nnc(NC(=O)Cc2csc(-c3nnc[nH]3)n2)s1,Percent Effect,"30.3 µM, […]",6.395%
OCCc1ccccc1-n1ccnc1-c1cn(C2CCNCC2)nn1,Percent Effect,"30.3 µM, […]",-17.07%
COc1cccc(CCn2ccnc2-c2cn(C3CCNCC3)nn2)c1,Percent Effect,"30.3 µM, […]",-3.244%
Clc1ccccc1CCn1ccnc1-c1cn(C2CCNCC2)nn1,Percent Effect,"30.3 µM, […]",-11.26%
Cc1cccc2[nH]c(-c3cn(C4CCNCC4)nn3)nc12,Percent Effect,"30.3 µM, […]",8.553%
Cc1c(C)c(C)c2[nH]c(-c3cn(C4CCNCC4)nn3)nc2c1C,Percent Effect,"30.3 µM, […]",88.31%
Cc1ccc(-n2ccnc2-c2cn(C3CCNCC3)nn2)c(Cl)c1,Percent Effect,"30.3 µM, […]",17.13%
Cc1cc2nc(-c3cn(C4CCNCC4)nn3)[nH]c2cc1C,Percent Effect,"30.3 µM, […]",79.71%
CSc1ccccc1-n1ccnc1-c1cn(C2CCNCC2)nn1,Percent Effect,"30.3 µM, […]",-6.736%
Cc1ccc2[nH]c(-c3cn(C4CCNCC4)nn3)nc2c1C,Percent Effect,"30.3 µM, […]",79.71%
CCCc1noc(CN2CCOCC2C)n1 (stereo not drawn),Percent Effect,"30.3 µM, […]",-25.75%
COCc1noc(Cn2ncn3cccc3c2=O)n1,Percent Effect,"30.3 µM, […]",-34.29%
Cc1nccc(N[C@H]2CN(C(=O)CN3CCOCC3)C[C@@H]2C(C)C)n1,Percent Effect,"30.3 µM, […]",9.574%
CC(C)n1cnc2c1C(C(=O)N1CCOCC1)N(CC1CC1)CC2.O=C(O)C(F)(F)F (stereo not drawn),Percent Effect,"30.3 µM, […]",17.66%
O=C(NCc1ccccn1)Nc1ccc2[nH]nnc2c1,Percent Effect,"30.3 µM, […]",23.78%
Cn1ccc(CN2CCCC23CCN(Cc2ccccc2F)CC3)n1.O=C(O)C(F)(F)F.O=C(O)C(F)(F)F,Percent Effect,"30.3 µM, […]",36.62%
O=C(O)[C@@H]1CN(Cc2ccc3nsnc3c2)C[C@H]1c1cccnc1,Percent Effect,"30.3 µM, […]",23.58%
Cc1ccccc1-c1noc(CN2CCn3c(nnc3C3CC3)C2)n1,Percent Effect,"30 µM, 30.03 µM",9.47%
COc1cccc(CN2CC(O)CN(C(=O)C3CCC3)CC2=O)c1OC (stereo not drawn),Percent Effect,"30.3 µM, […]",10.32%
COc1c(C2CCCN2C(=O)c2ccoc2C)c(C)nn1C (stereo not drawn),Percent Effect,"30.3 µM, […]",0.8433%
Cc1nn(C)c(C)c1C(=O)NCc1cc(N(C)C)nc2ccccc12,Percent Effect,"30.3 µM, […]",50.16%
CCn1nc(C)cc1C(=O)NCc1cc(N(C)C)nc2ccccc12,Percent Effect,"30.3 µM, […]",34.59%
Cc1nn(C)cc1C(=O)NCc1cc(N(C)C)nc2ccccc12,Percent Effect,"30.3 µM, […]",27.45%
CCOC(=O)C1(Cc2ccc(Cl)cc2)CCN(Cc2ncc[nH]2)CC1,Percent Effect,"30.3 µM, […]",14.14%
CNc1ncc(CN(C)C(=O)c2ccccc2C2CCNC2)cn1 (stereo not drawn),Percent Effect,"30.3 µM, […]",-3.65%
O=S(=O)(NCc1cccnc1OC1CCCC1)N1CCCCC1,Percent Effect,"30.3 µM, […]",-4.69%
COc1ncccc1CNc1snc(Cl)c1C#N,Percent Effect,"30.3 µM, […]",30.49%
N#Cc1c(Cl)nsc1NCc1ccc(N2CCSCC2)cc1,Percent Effect,"30.3 µM, […]",88.25%
N#Cc1c(Cl)nsc1NCc1ccc(N2CCC(CO)CC2)cc1,Percent Effect,"30.3 µM, […]",13.7%
CN(C)c1ncccc1CNc1snc(Cl)c1C#N,Percent Effect,"30.3 µM, […]",-27.87%
CC(O)CNC(=O)NCc1cccnc1OC1CCCC1 (stereo not drawn),Percent Effect,"30 µM, 30.03 µM",16.57%
N#Cc1c(Cl)nsc1NCc1cccnc1OCC(F)(F)F,Percent Effect,"30.3 µM, […]",71.75%
Cc1ncsc1C(=O)NCc1ccnc(OCC(F)(F)F)c1,Percent Effect,30 µM,34.79%
N#Cc1c(Cl)nsc1NCc1cccnc1OC1CCCC1,Percent Effect,"30.3 µM, […]",98.68%
N#Cc1c(Cl)nsc1NCc1ccc(N2CCCC(C(N)=O)C2)cc1 (stereo not drawn),Percent Effect,"30.3 µM, […]",27.85%
N#Cc1c(Cl)nsc1NCc1ccnc(OCC(F)(F)F)c1,Percent Effect,"30.3 µM, […]",96.62%
Cc1n[nH]cc1CNCc1ccnc(OCC(F)(F)F)c1.Cl,Percent Effect,"30.3 µM, […]",28.01%
COc1ncc(-c2ccc(NC(C)=O)cc2)c(OC)n1,Percent Effect,"30.3 µM, […]",5.344%
CCOCC1CN(C(=O)C2CCOCC2)Cc2cnn(C)c21 (stereo not drawn),Percent Effect,"30.3 µM, […]",-4.533%
COCCN1C[C@@H]2[C@@H](OC)CCN(Cc3cccs3)[C@@H]2C1.O=C(O)C(F)(F)F.O=C(O)C(F)(F)F,Percent Effect,"30.3 µM, […]",25.04%
NC(=O)Cn1cc(NC(=O)N2CCSCC2)cn1,Percent Effect,30 µM,-2.179%
CCOc1ccc2nc(NC(=O)c3c(C(=O)O)cnn3C)sc2c1,Percent Effect,"30.3 µM, […]",4.578%
Cc1c(Cl)ccc2ccc(NC(CO)CO)nc12,Percent Effect,"30.3 µM, […]",6.475%
CC(NC(=O)Cn1cc(C(N)=O)c(-c2ccccc2)n1)C1CC1 (stereo not drawn),Percent Effect,"30.3 µM, […]",12.7%
CC(C)(C)c1ccc(C(=O)C2CCCN(C(=O)CNS(C)(=O)=O)C2)cc1 (stereo not drawn),Percent Effect,"30.3 µM, […]",1.067%
CC(=O)NCC(=O)N1CCCC(C(=O)c2ccc(C(C)(C)C)cc2)C1 (stereo not drawn),Percent Effect,"30.3 µM, […]",16.87%
CC(C)(N)C(=O)N1CCCC(C(=O)c2ccc(C(C)(C)C)cc2)C1 (stereo not drawn),Percent Effect,"30.3 µM, […]",91.24%
Cc1cc(COC(=O)[C@@H]2Cc3ccccc3CN2S(C)(=O)=O)no1,Percent Effect,"30.3 µM, […]",12.34%
Cc1nccc(NCc2cncc3c2CCN(CC2CCOC2)C3)n1.Cl.Cl (stereo not drawn),Percent Effect,"30.3 µM, […]",55.7%
Cc1nccc(NCc2cncc3c2CCN(CC2CC2)C3)n1.Cl.Cl,Percent Effect,"30.3 µM, […]",25.61%
Cc1nccc(NCc2cncc3c2CCN(CCN(C)C)C3)n1,Percent Effect,"30.3 µM, […]",29.74%
Cc1nc(NC2(CN3CCCCC3)CCCCC2)c2cnn(C)c2n1,Percent Effect,"30.3 µM, […]",21.44%
COCC1(Nc2nc(C)nc3c2cnn3C)CCCC1,Percent Effect,"30.3 µM, […]",32.37%
CCOC(=O)CC1(Nc2nc(C)nc3c2cnn3C)CCCCC1,Percent Effect,"30.3 µM, […]",50.84%
CCOc1ccccc1C1=CCN(C(=O)C2CCN(C)C(=O)C2)CC1 (stereo not drawn),Percent Effect,30 µM,-1.516%
O=C1CC(NCc2cccc(O)c2)CN1CCc1cccc(Cl)c1 (stereo not drawn),Percent Effect,"30.3 µM, […]",24.84%
Cc1nnc(NC(=O)C2CSCN2C(=O)C2CCCC2)s1 (stereo not drawn),Percent Effect,"30.3 µM, […]",-31.76%
O=C(O)c1cc(-c2ccn(CC3CC3)n2)n2ccccc12,Percent Effect,"30.3 µM, […]",20%
O=C(c1cc(-c2ccn(CC3CC3)n2)n2ccccc12)N1CCOCC1,Percent Effect,"30.3 µM, […]",88.37%
O=C(c1cc(-c2ccn(CC3CC3)n2)n2ccccc12)N1CCCO1,Percent Effect,"30.3 µM, […]",27.45%
